Reference: PubChem BioAssay AID1159580 (chemical genetic matrix, 2015)
“And” between values parts separate entries of the source, which are not always exact repeats. Equal values may be shown once. Hit rate of the full screen: of about 5,500 compounds, about 2,000 (36%) were called active. Inconclusive results (about 18%) are left out. Rule as the data show it: active = normalized growth mostly below about 0.91 (no sharp cut-off); inconclusive = no clear call, values can overlap the other calls; inactive = mostly above about 0.92. The list shows a part of the results.

Experiment: chemical genetic growth profiling, strain panel (AID 1159580);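 also: tested at 20 µM; growth read once vehicle control cultures reached saturation at 30 °C; 1 = growth at the plate median or of vehicle wells; lower values mean less growth of the strain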
Settings: S. cerevisiae deletion strains, growth OD

Measured: normalized growth

CC(N)C(=O)OC(C)(C)Cc1ccc(Cl)cc1 (stereo unspecified)
inactive: locus YAL013W, strain DEP1, hits give low values 0.986 and 1.01 | locus YAL021C, strain ccr4, hits give low values 1.03 | locus YAL026C, strain drs2, hits give low values 1.03 | locus YAL030W, strain snc1, hits give low values 1.01 | locus YAL040C, strain CLN3, hits give low values 1 | locus YBL061C, strain skt5, hits give low values 1.02 | locus YBR009C, strain hhf1, hits give low values 1.06 | locus YBR021W, strain FUR4, hits give low values 0.943 | locus YBR023C, strain chs3, hits give low values 1.02 | locus YBR171W, strain sec66, hits give low values 1.02 | locus YBR229C, strain ROT2, hits give low values 0.957 | locus YBR231C, strain swc5, hits give low values 1.01 | locus YBR279W, strain paf1, hits give low values 1.01 | locus YCL011C, strain gbp2, hits give low values 1.01 | locus YCL016C, strain dcc1, hits give low values 1.01 | locus YCL029C, strain bik1, hits give low values 0.987 | locus YCL061C, strain MRC1 (second series), hits give low values 0.995 | locus YCL061C, strain MRC1, hits give low values 1.02 | locus YCL069W, strain vba3, hits give low values 1.01 | locus YCR088W, strain abp1, hits give low values 1.01 | locus YDL005C, strain med2, hits give low values 1.03 | locus YDL035C, strain GPR1, hits give low values 0.98 | locus YDL040C, strain nat1, hits give low values 1 | locus YDL074C, strain BRE1, hits give low values 0.988 | locus YDL101C, strain DUN1, hits give low values 0.983 | locus YDL134C, strain PPH21, hits give low values 0.984 | locus YDL185W, strain tfp1, hits give low values 0.996 | locus YDL192W, strain arf1, hits give low values 0.983 | locus YDR001C, strain nth1, hits give low values 1.02 | locus YDR069C, strain doa4, hits give low values 1.03 | locus YDR101C, strain arx1, hits give low values 0.983 | locus YDR137W, strain rgp1, hits give low values 1.05 | locus YDR150W, strain NUM1, hits give low values 0.96 | locus YDR159W, strain sac3, hits give low values 1.01 | locus YDR162C, strain NBP2, hits give low values 0.985 | locus YDR195W, strain ref2 0.97 | locus YDR297W, strain sur2, hits give low values 1.01 | locus YDR318W, strain mcm21, hits give low values 0.996 | locus YDR334W, strain swr1, hits give low values 1.02 | locus YDR335W, strain msn5, hits give low values 1.02 | locus YDR363W, strain ESC2, hits give low values 0.999 | locus YDR388W, hits give low values 0.989 | locus YDR392W, strain spt3, hits give low values 1.03 | locus YDR502C, strain sam2, hits give low values 0.991 | locus YEL003W, strain gim4, hits give low values 1.01 | locus YEL037C, strain rad23, hits give low values 1.01 | locus YEL061C, strain CIN8 (second series), hits give low values 1.02 | locus YEL061C, strain CIN8, hits give low values 0.977 | locus YER002W, strain NOP16, hits give low values 1.02 | locus YER015W, strain faa2, hits give low values 1.01 | locus YER016W, strain bim1, hits give low values 1.01 | locus YER110C, hits give low values 0.972 | locus YER111C, strain swi4, hits give low values 1.03 | locus YER155C, strain BEM2 (second series), hits give low values 0.996 | locus YER155C, strain BEM2, hits give low values 1 | locus YER167W, strain BCK2, hits give low values 1.01 | locus YFR010W, strain ubp6, hits give low values 1.03 | locus YGL078C, strain dbp3, hits give low values 0.983 | locus YGL086W, strain mad1, hits give low values 0.975 | locus YGL167C, strain pmr1, hits give low values 1.01 | locus YGL173C, strain kem1, hits give low values 1.04 | locus YGL227W, strain vid30, hits give low values 1.01 | locus YGL240W, strain doc1, hits give low values 1.02 | locus YGL248W, strain PDE1, hits give low values 0.984 | locus YGL253W, strain hxk2, hits give low values 1.01 | locus YGR078C, strain PAC10, hits give low values 0.982 | locus YGR135W, strain pre9, hits give low values 0.994 | locus YGR229C, strain SMI1, hits give low values 0.996 | locus YGR252W, strain gcn5, hits give low values 0.882 | locus YHR013C, strain ard1, hits give low values 1.04 | locus YHR027C, strain rpn1, hits give low values 1.01 | locus YHR030C, strain SLT2, hits give low values 0.982 and 1.03 | locus YHR079C, strain IRE1 (second series), hits give low values 0.994 | locus YHR079C, strain IRE1, hits give low values 1.03 | locus YHR094C, strain hxt1, hits give low values 0.995 | locus YHR129C, strain ARP1, hits give low values 0.997 | locus YHR142W, strain chs7, hits give low values 1.04 | locus YHR200W, strain rpn10, hits give low values 0.987 | locus YIL066C, strain RNR3, hits give low values 0.965 | locus YIL073C, strain SPO22, hits give low values 1.02 | locus YIL125W, strain kgd1, hits give low values 0.984 | locus YIR030C, strain dcg1, hits give low values 0.977 | locus YJL092W, strain hpr5, hits give low values 1.02 | locus YJL095W, strain BCK1 (second series), hits give low values 1 | locus YJL095W, strain BCK1, hits give low values 1.02 and 1.01 | locus YJL115W, strain asf1, hits give low values 1.02 | locus YJL129C, strain trk1, hits give low values 1.03 | locus YJL134W, strain LCB3, hits give low values 0.983 | locus YJL154C, strain vps35, hits give low values 1.01 | locus YJL164C, strain tpk1, hits give low values 1.03 | locus YJL166W, strain qcr8, hits give low values 1.04 | locus YJL168C, strain set2, hits give low values 0.989 | locus YJL187C, strain SWE1 (second series), hits give low values 0.978 | locus YJL187C, strain SWE1, hits give low values 1.01 | locus YJR043C, strain POL32, hits give low values 1.02 | locus YJR066W, strain TOR1, hits give low values 0.971
